Laboratory results reported in PubChem BioAssay (Tox21).
Inconclusive results are not listed. Active and inactive are the calls of the source. The call rests on the fitted dose curve.

assay: qHTS assay to identify small molecule agonists of the endoplasmic reticulum stress response signaling pathway - cell viability counter screen (AID 1159517); details: ESRE-bla HeLa viability, CellTiter-Glo luminescence, 5 h; series mostly up to 61 µM; further: nearly all actives have a fitted effect of over 50% in size
Excerpt: U.S. Tox21 Program National Center for Advancing Translational Sciences [NCATS] NIH Chemical Genomics Center [NCGC] U.S. Environmental Protection Agency [EPA] National Institutes of Environmental Health Sciences [NIEHS] National Toxicology Program [NTP] U.S. Food and Drug Administration [FDA] Tox21 Assay Overview: Endoplasmic Reticulum (ER) plays an important role in cellular signaling, protein folding/maturation, stress response, lipid biosynthesis, calcium storage and release etc. Under stress conditions, proteins in ER misfold or unfold, and leading to the expression of ER stress responsive genes. ER stress has been associated with a variety of pathophysiological conditions such as cancer, inflammation, neurodegenerative diseases, diabetes, ischemic heart disease etc. To identify the compounds that induce ER stress response, an ER stress reporter cell line, CellSensor ESRE-bla HeLa (Life Technologies, Carlsbad, CA) containing a beta-lactamase reporter gene under control of the Endoplasmic reticulum Stress Response Element (ESRE) was used to screen Tox21 10K compound library. The cytotoxicity of the Tox21 compound library against the ESRE-bla HeLa cell line was tested in parallel by measuring cell viability using the CellTiter-Glo assay in the same wells.
Tox21 Assay Protocol Summary: ESRE-bla HeLa cells were dispensed at 1,500 cells/6 uL of assay medium per well into black wall/clear-bottom 1536-well plates using a Multidrop Combi (ThermoFisher Scientific, Waltham, MA) dispenser. After the assay plates were incubated at 37 C and 5% CO2 for an overnight, 23 nL of compounds dissolved in DMSO, positive controls or DMSO only was transferred to the assay plate by a Pintool station (Kalypsys, San Diego, CA). The assay plates were incubated at 37 C and 5% CO2 for 5 hr. One uL of LiveBLAzer B/G FRET substrate (Life Technologies) was added using a FRD (Flying Reagent Dispenser, Aurora Discovery, San Diego, CA) and the plates were incubated at room temperature for 2 hr. Fluorescence intensity (405 nm excitation, 460 nm and 530 nm emissions) was measured using an Envision plate reader (PerkinElmer, Shelton, CT). For cytotoxicity, 4 ul/well of CellTiter-Glo reagent was added into the assay plates using an FRD. After 30 min incubation at room temperature, the luminescence intensity was measured using a ViewLux plate reader (PerkinElmer).

| SMILES | outcome |
| --- | --- |
| COc1ccc(C(=O)c2ccc(C)cc2)c(O)c1 | inactive |
| C=C[Si](OCC)(OCC)OCC | inactive |
| C1=COCCC1 | inactive |
| CCCCOc1ccc(N)cc1 | inactive |
| CC(O)C(C)O (stereo not given) | inactive |
| CC(C)=CCCC(C)C=O (stereo not given) | inactive |
| C=CC(O)CCCCC (stereo not given) | inactive |
| C1CCN(CN2CCCCC2)CC1 | inactive |
| CC1(C)CC(=O)CC(C)(C)N1 | inactive |
| CC(=O)c1ccc(Cl)c(Cl)c1Cl | inactive |
| COc1ccc(/C=C/c2cc(OC)cc(=O)o2)cc1 | inactive |
| O=c1c2ccccc2oc2ccccc12 | inactive |
| Nc1ncnc2c1ncn2[C@@H]1O[C@H](CO)[C@@H](O)[C@H]1O | inactive |
| CCC(=O)O[C@]1(C(=O)COC)[C@@H](C)C[C@H]2[C@@H]3CCC4=CC(=O)C=C[C@]4(C)C3(F)[C@@H](O)C[C@@]21C (stereo not given in full) | inactive |
| O=[N+]([O-])c1cccc(I)c1 | inactive |
| CCc1c(C)[nH]c2c1C(=O)C(CN1CCOCC1)CC2 (stereo not given) | inactive |
| CCCCCCCCCCCCSCCOCCO | inactive |
| FC(F)(Cl)C(F)(Cl)Cl | inactive |
| CCOc1ccccc1O | inactive |
| CCc1cnc(C(=O)O)c(C(=O)O)c1 | inactive |

| SMILES | outcome |
| --- | --- |
| CC(=O)c1cccnc1 | inactive |
| CCCCCCCCCCCCCCCCC(=O)O | inactive |
| C=CC(=O)NC(C)(C)C | inactive |
| CCCCCCC/C=C/C=O | inactive |
| CCOc1ccc(NC(C)=O)cc1N | inactive |
| Oc1ccc(CCNCCCCCCNCCc2ccccc2)cc1O | inactive |
| CC(=O)Nc1ccccc1O | inactive |
| Cc1c(-c2cccnc2)c2ccccc2n1CCCCC(=O)O | inactive |
| CC(C)(C)c1ccc(CCC=O)cc1 | inactive |
| CCCCCCCCCCCCN1CCOCC1 | inactive |
| c1ccc(CN(Cc2ccccc2)Cc2ccccc2)cc1 | inactive |
| C[C@H](N)C(=O)N[C@@H](C)C(=O)NC1[C@H]2CN(c3nc4c(cc3F)c(=O)c(C(=O)O)cn4-c3ccc(F)cc3F)C[C@@H]12 (stereo not given in full) | inactive |
| CCCCCCCCCC(C)C=O (stereo not given) | inactive |
| Cc1cc(N)n(-c2ccccc2)n1 | inactive |
| CCCCCO | inactive |
| CC(Cc1ccccc1)(NC(=O)CN)c1ccccc1 (stereo not given) | inactive |
| CO[C@@H]1[C@@H](O[C@@H]2O[C@H](C)[C@@H](O[C@H]3C[C@@](C)(O)[C@@H](O)[C@H](C)O3)[C@H](N(C)C)[C@H]2O)[C@@H](CC=O)C[C@@H](C)[C@@H](O[C@@H]2CC[C@H](N(C)C)[C@@H](C)O2)/C=C/C=C/C[C@@H](C)OC(=O)C[C@H]1OC(C)=O | inactive |
| O=[N+]([O-])c1ccc(Cl)cc1Cl | inactive |
| CCC(C)C1N=C(C)C(C)S1 (stereo not given) | inactive |
| Cc1c(Cl)cccc1[N+](=O)[O-] | inactive |
